Experiment: 384-well plate pilot, post-Golgi transport modulator project, inhibition of yeast transport mutant growth (AID 636)
Settings: absorbance 615 nm, about 18 h, stronger effect = higher value; in the data active = inhibition above about 31%; inactive = the rest

inhibition, inactive:
COc1ccc(-c2noc(COc3ccc4ccccc4c3Br)n2)cc1OC -4.21%, CC(=O)c1ccc(NC2OC(C)C(O)C(O)C2O)cc1 (configuration not stated) 2.24%, CSc1nc(C)cc(OCC(=O)N2CCOCC2)n1 -4.81%, O=C(CCCn1c(=S)[nH]c2ccccc2c1=O)N1CCCCC1 -2.63%, CN(C(=O)c1ccccn1)c1nnc(-c2ccncc2)s1 -3.65%, CC(C)(C)OC(=O)N1CC(O)CC1C(=O)OCC(=O)c1ccc(Cl)cc1 (configuration not stated) -5.68%, Cc1csc(SCc2nc3sc4c(c3c(=O)[nH]2)CCC4)n1 -6.16%, CCC(C)NC(=O)CC1Oc2ccc(C)cc2NC1=O (configuration not stated) 0.13%, CCSc1nc(C)nc2c1oc1ccccc12 -4.67%, CC1=C(C)[N+](=O)C2CCCCC2N1[O-] (configuration not stated) -5.97%, O=c1[nH]c2c(s1)C(c1ccco1)C1C3CCC(C3)C1S2 (configuration not stated) -3.29%, CC1CCCCC1NC(=O)C1CCN(C(=O)NC2CCCCC2)CC1 (configuration not stated) -0.78%, COc1cccc(OC)c1C(=O)N1CCN(S(=O)(=O)c2ccc(C)cc2)CC1 -7.2%, Cc1nnc(SCc2cc(=O)[nH]c(N3CCCCC3)n2)s1 -7.3%, CCc1[nH]nc2c1C(c1cccc(OC(=O)N3CCOCC3)c1)C(C#N)=C(N)O2 (configuration not stated) -3.42%, CS(=O)(=O)c1ccc2nc(NC(=O)c3cccs3)sc2c1 -6.76%, COc1ccc(C(=O)N2CCN(S(=O)(=O)c3cc(Cl)ccc3OC)CC2)cc1 -2.37%

Source: PubChem BioAssay
